The text below walks through data of PubChem BioAssay AID2235 (The Scripps Research Institute Molecular Screening Center, 2010).

SMILES strings stand for the structures. About 2,800 (0.88%) of roughly 320,000 compounds were called active.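 How the source made its calls: active means inhibition above the mean inhibition of all tested compounds plus 3 SD, computed separately for each screening campaign (cut at about 15% in these data); inactive means the rest.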 For the sample, actives were picked, then their nearest neighbours and some compounds at random.

Serine/threonine-protein phosphatase PP1-alpha catalytic subunit (Homo sapiens), sequence (P62136 whole entry, looked up): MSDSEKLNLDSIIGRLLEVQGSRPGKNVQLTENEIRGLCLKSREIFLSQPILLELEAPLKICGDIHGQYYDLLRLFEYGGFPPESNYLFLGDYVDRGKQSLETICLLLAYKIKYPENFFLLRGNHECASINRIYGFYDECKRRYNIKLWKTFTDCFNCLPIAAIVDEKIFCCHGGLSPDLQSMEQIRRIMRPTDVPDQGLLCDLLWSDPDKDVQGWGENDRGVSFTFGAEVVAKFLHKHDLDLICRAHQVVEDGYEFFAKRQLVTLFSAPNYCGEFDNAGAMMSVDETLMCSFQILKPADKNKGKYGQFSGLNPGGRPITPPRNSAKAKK

This test concerns the target Serine/threonine-protein phosphatase PP1-alpha catalytic subunit (Homo sapiens) (UniProt P62136). Kind of test: inhibition of human PP1 catalytic subunit – biochemical, fluorescence, OMFP substrate, single point, counter-screen for PP5 inhibitor project, primary screen (AID 2235). As to conditions: purified PP1alpha, at 6.7 µM, hits give high values. In general terms: Counterscreens check selectivity or assay interference.
For orientation: inhibition means the drop in the measured response relative to a control, in per cent. For `CC(=O)N1CCN(CC(C)(C)NS(=O)(=O)c2ccc(C)cc2)CC1`, the inhibition was -0.49% (inactive).
As to `CCOC(=O)c1cc(-c2ccc(F)cc2)n(CC(=O)NCc2ccccn2)c1C`, the inhibition is -3.29% (inactive).
Consider `COc1ccc(NC(=O)c2cn(-c3ccccc3)nc2SC)cc1`, for which the inhibition is 0.29% (inactive).
For the compound `CC(C(=O)Nc1ccc(S(=O)(=O)N2CCCC2)cc1)N(C)Cc1ccc(F)cc1` (stereo unspecified), the inhibition was -3.95% (inactive).
The result for `O=S(=O)(NCc1ccc2c(c1)OCO2)c1cccc2nsnc12` reads -1.4% (inactive); that for `Cc1cc(Nc2ccccc2)n(C(=O)c2ccc(N)cc2)n1`, 22.3% (active).
Consider `CN(C(=O)COC(=O)c1cc(-c2ccco2)nc2ccccc12)C1CCS(=O)(=O)C1` (stereo unspecified), for which the inhibition was 41.1% (active).
As for `Cc1ccc2nc(N3CCN(C(=O)c4ccco4)CC3)sc2c1`, the inhibition was -4.18% (inactive).
Regarding `CN1C(=O)c2ccc(C(=O)Nc3ccc(Br)cn3)cc2C1=O`, the inhibition is -4.13% (inactive).
With `O=C1/C(=C/c2cccs2)CCC1C1CCCC1` (stereo unspecified), the inhibition was -2.41% (inactive).
`COc1ccc(C(=O)NC2(C(F)(F)F)NC(=O)N(CCCc3ccccc3)C2=O)c(OC)c1OC` (stereo unspecified): the inhibition was 1.31% (inactive).
As to `CCCCN(CC)C(=O)c1ccccc1Oc1ccccc1`, the inhibition is -1.38% (inactive).
In the case of `O=C1CC(c2c(F)cccc2Cl)C(n2cncn2)C(O)=C1C1NCCc2ccccc21` (stereo unspecified), the inhibition was 3.05% (inactive).
`Oc1c(C(c2ccccn2)N2CCOCC2)ccc2cccnc12` (stereo unspecified): the inhibition is 78.5% (active).
In the case of `CCN(CC)CCNC(=O)c1ccc(NC(=O)c2cc(-c3ccncc3)nc3ccccc23)cc1`, the inhibition is -7.72% (inactive).
For `C=CCn1c(N)cc(=O)nc1SCC(=O)Nc1cccc2ccccc12`, the inhibition is 2.61% (inactive).
Take `O=C1c2cccc(OCC(=O)N3N=C(c4cccs4)CC3c3ccc(F)cc3)c2CCN1Cc1ccccc1` (stereo unspecified): the inhibition was 21% (active).
As to `CC(C)c1ccc(N(C(=O)c2ccco2)C(C(=O)NC2CCCC2)c2cccnc2)cc1` (stereo unspecified), the inhibition was 4.81% (inactive).
In the case of `CCC(=O)OCCNc1nc(-c2ccccc2)nc2ccccc12`, the inhibition is 0.15% (inactive).
`Cc1onc(-c2ccccc2Cl)c1C(=O)N(Cc1ccc(N(C)C)cc1)C(C)C`: the inhibition was 0.01% (inactive).
With `O=C(CSc1nnnn1-c1ccc(O)cc1)N1N=C(c2ccc3ccccc3c2)CC1c1ccccc1` (stereo unspecified), the inhibition is -3.09% (inactive).
Consider `Cc1ccc(Nc2nc(CSc3nnnn3-c3ccccc3)cc(=O)[nH]2)cc1`, for which the inhibition is 37.6% (active).
The same measure for `COc1ccc(Cn2nnc3c(=O)[nH]c(C4CCN(C(=O)c5ccccc5Cl)CC4)nc32)cc1`: 1.01% (inactive).
On to `COc1ccc(CCNC(=O)COC(=O)c2ccc[nH]c2=O)cc1`, for which the inhibition was -2.04% (inactive).
Regarding `O=C(c1ccco1)N1CCN(C(=S)Nc2cc(F)cc(F)c2)CC1`, the inhibition was -1.12% (inactive).
On to `CCOc1ccc(C(=O)NC(C(=O)NCc2ccccn2)C(C)C)cc1` (stereo unspecified), for which the inhibition is 1.59% (inactive).
Consider `COc1cc(NC(=S)NNC(=O)CC(C)C)c(OC)cc1Cl`, for which the inhibition is -3.43% (inactive).
On to `C#CCOCCOCCOCCNc1nc(N2CCN(C(=O)Cn3cc(CCCCN)nn3)CC2)nc(N2CCN(C(=O)[C@H](CCCCN)n3cc(CCC(=O)O)nn3)CC2)n1`, for which the inhibition was -0.58% (inactive).
Turning to `CCCCOc1ccc(-c2nnc(-c3ccco3)o2)cc1`, the inhibition was 3.14% (inactive).
In the case of `CCCn1nc(C(=O)Nc2ccc3nc(C)sc3c2)c2ccccc2c1=O`, the inhibition was -3.9% (inactive).
The result for `O=C(CN1CCc2ccccc21)NC(c1ccccc1)c1ccccc1` reads 17.5% (active).
For the compound `CC(=O)NCc1ccc(-c2csc(NC(=O)CCCc3nc4ccccc4c(=O)[nH]3)n2)cc1`, the inhibition was -1.25% (inactive).
The result for `Cc1ccc(-n2c(SCC(=O)N/N=C/C=C/c3ccccc3[N+](=O)[O-])nc3ccccc3c2=O)cc1` reads 16.8% (active); that for `Cc1ccc(C(=O)NNC(=O)c2cccs2)cc1`, 3.43% (inactive).
Regarding `Cc1ccc(OCC(=O)Nc2ccc(-c3nc4ncccc4o3)cc2)cc1`, the inhibition was 0.81% (inactive).
The same measure for `CCOc1ccc(C2/C(=C(/O)c3ccc4c(c3)CC(C)O4)C(=O)C(=O)N2CCCn2ccnc2)cc1` (stereo unspecified): 9.12% (inactive).
As for `CC(Oc1ccc2ccccc2c1)C(=O)NNC(=S)NC(=O)c1ccco1` (stereo unspecified), the inhibition was 0.47% (inactive).
Take `COc1cc(-c2nn3c(-c4cccc(C)c4)nnc3s2)cc(OC)c1OC`: the inhibition was 7.7% (inactive).
As to `C=CCOc1cccc(C2C(C(=O)c3ccc(C)o3)=C(O)C(=O)N2c2nnc(C)s2)c1` (stereo unspecified), the inhibition is 2.22% (inactive).
As for `COc1ccc(NC(=O)C2C3CCC(O3)C2C(=O)O)cc1OC` (stereo unspecified), the inhibition was 71.5% (active).
In the case of `COc1ccc(/C=N/NC(=O)c2cc(-c3cccc(C)c3)nc3ccccc23)cc1O`, the inhibition was -0.69% (inactive).
Regarding `COCCCNC(=O)C1CC(=O)N(c2ccc(C)cc2)C1` (stereo unspecified), the inhibition was 73.3% (active).
Consider `Cc1nnc(NC(=O)/C=C/c2ccco2)s1`, for which the inhibition is -3.35% (inactive).
As for `CCCc1nnc(NC(=O)CCC(=O)N2CCN(S(=O)(=O)c3ccc(OC)cc3)CC2)s1`, the inhibition is -4.44% (inactive).
As for `CCC(=O)N1CCN=C1SCc1ccc(F)cc1`, the inhibition was -1.6% (inactive).
In the case of `O=S(=O)(c1ccc(F)cc1)N1CCN(C(=S)NCc2ccco2)CC1`, the inhibition is -1.26% (inactive).
Take `Cc1ccc(-c2noc(CSc3nnnn3-c3ccccc3)n2)cc1`: the inhibition was 0.28% (inactive).
Regarding `CCn1c(SCC(=O)N/N=C/C=C/c2ccccc2[N+](=O)[O-])nnc1-c1ccccc1`, the inhibition is -0.35% (inactive).
As to `Cc1cccc(COc2ccccc2/C=N/Nc2ccc([N+](=O)[O-])cc2)c1`, the inhibition is 6.78% (inactive).
On to `CCN(CC(=O)Nc1ccc(NC(C)=O)cc1)C(=O)CSC(=S)N1CCCC1`, for which the inhibition is -1.09% (inactive).
Regarding `Cc1ccccc1S(=O)(=O)N1[C@@H](c2cccc(Cl)c2)C(C(=O)O)=CC[C@H]1c1ccc(Cl)cc1`, the inhibition was 20.5% (active).
The same measure for `Nc1ncnc(Nc2cccc(Cl)c2Cl)n1`: -0.33% (inactive); for `CCOCCCNc1nc(-c2ccccc2)nc2ccccc12`: 3.36% (inactive); for `Cc1cc(S(=O)(=O)NC2CCCC2)ccc1-n1cnnn1`: 3.65% (inactive).
Consider `COc1cnc(-c2ccccn2)nc1Oc1ccc(C(C)(C)C)cc1`, for which the inhibition was 57.9% (active).
As for `Cc1cc(Nc2ccccc2)n(CCC#N)n1`, the inhibition was -2.37% (inactive).
